Results from the supplement of paper PMC10849652.
The full data set covers some 7,900 targets. This sample favours those with a hit. About 0.6% of all pairs of compound and target were hits. A number with no mark means an inactive call.

Legend:
Assay in all cases: log2 fold change, soluble protein after heating vs DMSO (PISA); higher = thermal stabilisation; K562 cells, 10 uM, 30 min; active = over 0.2 and 3.5 SD of the protein, either way, in both replicates (recomputed)
saracatinib = compound: CN1CCN(CCOc2cc(OC3CCOCC3)c3c(Nc4c(Cl)ccc5c4OCO5)ncnc3c2)CC1 [saracatinib]
Summary of the method: (§1)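 K562 cells at 2×10^6 cells/mL were exposed to 10 μM compound for 30 min, then aliquots were heated for 3 min across 48°C-58°C, pooled, and extracted in PBS containing 0.5% NP-40 at 4°C. The supernatant after 21,000xg for 90 min was taken as soluble protein and measured by TMTpro 16plex LC-MS/MS with channel sums equalised. Thermal stability is reported relative to control samples, with values from duplicates. Fold changes are given on a log2 scale.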

sotrastaurin = compound: CN1CCN(c2nc(C3=C(c4c[nH]c5ccccc45)C(=O)NC3=O)c3ccccc3n2)CC1 [sotrastaurin]
Summary of the method: as §1

alvocidib = compound: CN1CC[C@H](c2c(O)cc(O)c3c(=O)cc(-c4ccccc4Cl)oc23)[C@H](O)C1 [alvocidib]
Summary of the method: as §1

Tubastatin A = compound: CN1CCc2c(c3ccccc3n2Cc2ccc(C(=O)NO)cc2)C1 [Tubastatin A]
Summary of the method: as §1

[1] = compound: CNC(=O)C1=CC=CC=C1NC2=NC(=NC=C2Cl)NC3=C(C=C(C=C3)N4CCOCC4)OC
Summary of the method: as §1

defactinib = compound: CNC(=O)c1ccc(Nc2ncc(C(F)(F)F)c(NCc3nccnc3N(C)S(C)(=O)=O)n2)cc1 [defactinib]
Summary of the method: as §1

rucaparib = compound: CNCc1ccc(-c2[nH]c3cc(F)cc4c3c2CCNC4=O)cc1 [rucaparib]
Summary of the method: as §1

[2] = compound: CNc1nc(-c2ccc3c(N)n[nH]c3c2)cc(N2C[C@@H](C(=O)NC3CCCCC3)CC[C@H]2C)n1
Summary of the method: as §1

encorafenib = compound: COC(=O)N[C@@H](C)CNc1nccc(-c2cn(C(C)C)nc2-c2cc(Cl)cc(NS(C)(=O)=O)c2F)n1 [encorafenib]
Summary of the method: as §1

[3] = compound: COC(=O)[C@H](CCSC)NC(=O)C1=C(C=C(C=C1)NC[C@H](CS)N)C2=CC=CC=C2
Summary of the method: as §1

[4] = compound: COC1=CC=C(C=C1)CN2C=CC3=C2C=C(C=C3)C(=O)NO
Summary of the method: as §1

filanesib = compound: CON(C)C(=O)N1N=C(c2cc(F)ccc2F)S[C@@]1(CCCN)c1ccccc1 [filanesib]
Summary of the method: as §1

zotarolimus = compound: CO[C@H]1C[C@@H]2CC[C@@H](C)[C@@](O)(O2)C(=O)C(=O)N2CCCC[C@H]2C(=O)O[C@H]([C@H](C)C[C@@H]2CC[C@H](n3cnnn3)[C@H](OC)C2)CC(=O)[C@H](C)/C=C(\C)[C@@H](O)[C@@H](OC)C(=O)[C@H](C)C[C@H](C)/C=C/C=C/C=C/1C [zotarolimus]
Summary of the method: as §1

idasanutlin = compound: COc1cc(C(=O)O)ccc1NC(=O)[C@@H]1N[C@@H](CC(C)(C)C)[C@](C#N)(c2ccc(Cl)cc2F)[C@H]1c1cccc(Cl)c1F [idasanutlin]
Summary of the method: as §1

alisertib = compound: COc1cc(Nc2ncc3c(n2)-c2ccc(Cl)cc2C(c2c(F)cccc2OC)=NC3)ccc1C(=O)O [alisertib]
Summary of the method: as §1

[5] = compound: COc1cc2nc(-c3cc(F)ccc3O)nc(N[C@@H]3CNC[C@H]3C(C)(C)O)c2cc1OC
Summary of the method: as §1

gefitinib = compound: COc1cc2ncnc(Nc3ccc(F)c(Cl)c3)c2cc1OCCCN1CCOCC1 [gefitinib]
Summary of the method: as §1

[6] = compound: COc1cccc2cc(-c3nc([C@H]4CC[C@H](C(=O)O)CC4)n4ncnc(N)c34)[nH]c12
Summary of the method: as §1

lapatinib = compound: CS(=O)(=O)CCNCc1ccc(-c2ccc3ncnc(Nc4ccc(OCc5cccc(F)c5)c(Cl)c4)c3c2)o1 [lapatinib]
Summary of the method: as §1

pictilisib = compound: CS(=O)(=O)N1CCN(Cc2cc3nc(-c4cccc5[nH]ncc45)nc(N4CCOCC4)c3s2)CC1 [pictilisib]
Summary of the method: as §1

UniProt Q9NVI7, sequence (Q9NVI7 whole entry, looked up): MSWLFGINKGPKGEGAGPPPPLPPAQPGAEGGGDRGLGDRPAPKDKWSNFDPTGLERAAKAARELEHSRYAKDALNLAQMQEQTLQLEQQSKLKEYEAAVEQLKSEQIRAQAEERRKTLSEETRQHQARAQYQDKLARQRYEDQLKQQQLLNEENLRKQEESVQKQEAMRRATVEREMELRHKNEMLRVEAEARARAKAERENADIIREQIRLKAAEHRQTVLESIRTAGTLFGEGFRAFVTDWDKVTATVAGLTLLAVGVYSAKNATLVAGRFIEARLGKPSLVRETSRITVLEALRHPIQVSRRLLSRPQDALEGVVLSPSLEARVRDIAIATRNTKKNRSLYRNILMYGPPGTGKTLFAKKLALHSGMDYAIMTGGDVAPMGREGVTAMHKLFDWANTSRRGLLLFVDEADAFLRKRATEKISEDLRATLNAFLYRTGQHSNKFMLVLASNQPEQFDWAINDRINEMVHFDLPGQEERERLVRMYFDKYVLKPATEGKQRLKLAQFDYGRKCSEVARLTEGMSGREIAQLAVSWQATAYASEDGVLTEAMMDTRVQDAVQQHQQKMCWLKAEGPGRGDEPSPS
UniProt O00468, sequence (O00468 whole entry, looked up): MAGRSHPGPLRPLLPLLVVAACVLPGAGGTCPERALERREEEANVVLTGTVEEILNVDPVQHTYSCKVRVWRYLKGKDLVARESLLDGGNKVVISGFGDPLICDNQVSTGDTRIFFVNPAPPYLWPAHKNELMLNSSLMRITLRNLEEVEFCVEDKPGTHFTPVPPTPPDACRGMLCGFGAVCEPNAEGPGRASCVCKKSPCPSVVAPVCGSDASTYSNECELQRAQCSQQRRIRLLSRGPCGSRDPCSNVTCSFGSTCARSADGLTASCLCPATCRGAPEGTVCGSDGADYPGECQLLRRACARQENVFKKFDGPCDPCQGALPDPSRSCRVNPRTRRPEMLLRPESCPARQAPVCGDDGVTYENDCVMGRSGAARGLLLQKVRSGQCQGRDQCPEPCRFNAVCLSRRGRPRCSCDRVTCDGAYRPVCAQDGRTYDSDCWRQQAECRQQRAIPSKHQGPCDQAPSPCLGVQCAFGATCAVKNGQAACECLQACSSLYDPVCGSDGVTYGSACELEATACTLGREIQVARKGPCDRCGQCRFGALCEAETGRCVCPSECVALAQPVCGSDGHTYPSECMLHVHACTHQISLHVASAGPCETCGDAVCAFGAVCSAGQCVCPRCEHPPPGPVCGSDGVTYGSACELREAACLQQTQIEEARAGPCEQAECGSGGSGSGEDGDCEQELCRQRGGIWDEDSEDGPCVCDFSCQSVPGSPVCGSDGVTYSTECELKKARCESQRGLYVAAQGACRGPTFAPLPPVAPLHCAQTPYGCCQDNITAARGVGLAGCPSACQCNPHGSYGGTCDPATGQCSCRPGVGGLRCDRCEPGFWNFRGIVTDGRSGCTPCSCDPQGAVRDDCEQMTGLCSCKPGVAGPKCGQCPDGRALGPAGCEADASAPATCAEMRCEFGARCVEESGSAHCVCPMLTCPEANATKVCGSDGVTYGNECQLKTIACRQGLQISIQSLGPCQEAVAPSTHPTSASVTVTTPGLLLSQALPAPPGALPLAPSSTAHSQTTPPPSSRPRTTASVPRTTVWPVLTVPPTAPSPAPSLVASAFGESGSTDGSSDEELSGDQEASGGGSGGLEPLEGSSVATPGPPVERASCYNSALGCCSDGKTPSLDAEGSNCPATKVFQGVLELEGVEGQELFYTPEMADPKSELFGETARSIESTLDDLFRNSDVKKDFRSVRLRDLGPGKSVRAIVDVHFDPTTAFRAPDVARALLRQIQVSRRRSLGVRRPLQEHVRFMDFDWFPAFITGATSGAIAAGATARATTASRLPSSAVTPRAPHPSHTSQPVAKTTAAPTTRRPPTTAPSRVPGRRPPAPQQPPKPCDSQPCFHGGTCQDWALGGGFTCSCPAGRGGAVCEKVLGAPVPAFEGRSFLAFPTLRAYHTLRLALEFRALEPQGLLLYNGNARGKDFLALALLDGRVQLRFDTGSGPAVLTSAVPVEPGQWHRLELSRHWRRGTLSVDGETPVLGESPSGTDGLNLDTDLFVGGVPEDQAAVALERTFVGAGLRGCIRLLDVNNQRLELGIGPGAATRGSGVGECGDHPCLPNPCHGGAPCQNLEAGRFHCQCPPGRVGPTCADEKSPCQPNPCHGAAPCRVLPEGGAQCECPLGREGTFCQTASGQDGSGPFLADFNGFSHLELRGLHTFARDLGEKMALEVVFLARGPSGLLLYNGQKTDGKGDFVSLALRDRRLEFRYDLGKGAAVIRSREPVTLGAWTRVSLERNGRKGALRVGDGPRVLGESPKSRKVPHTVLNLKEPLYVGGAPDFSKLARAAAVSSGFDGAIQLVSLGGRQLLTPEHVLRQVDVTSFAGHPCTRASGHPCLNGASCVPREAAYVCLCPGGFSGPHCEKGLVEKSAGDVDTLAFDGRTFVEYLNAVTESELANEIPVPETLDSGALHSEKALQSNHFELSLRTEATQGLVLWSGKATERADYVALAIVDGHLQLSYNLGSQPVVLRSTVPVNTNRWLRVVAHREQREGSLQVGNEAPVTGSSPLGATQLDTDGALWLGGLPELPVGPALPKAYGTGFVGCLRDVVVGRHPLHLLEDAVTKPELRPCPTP
UniProt Q9UHQ4, sequence (Q9UHQ4 whole entry, looked up): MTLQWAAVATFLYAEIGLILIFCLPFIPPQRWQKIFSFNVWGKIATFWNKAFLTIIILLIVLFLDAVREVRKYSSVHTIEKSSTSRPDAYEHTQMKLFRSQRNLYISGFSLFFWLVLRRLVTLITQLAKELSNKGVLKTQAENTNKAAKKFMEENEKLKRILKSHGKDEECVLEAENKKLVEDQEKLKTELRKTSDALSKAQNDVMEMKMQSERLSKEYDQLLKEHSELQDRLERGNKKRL
UniProt Q7Z3C6, sequence (Q7Z3C6 whole entry, looked up): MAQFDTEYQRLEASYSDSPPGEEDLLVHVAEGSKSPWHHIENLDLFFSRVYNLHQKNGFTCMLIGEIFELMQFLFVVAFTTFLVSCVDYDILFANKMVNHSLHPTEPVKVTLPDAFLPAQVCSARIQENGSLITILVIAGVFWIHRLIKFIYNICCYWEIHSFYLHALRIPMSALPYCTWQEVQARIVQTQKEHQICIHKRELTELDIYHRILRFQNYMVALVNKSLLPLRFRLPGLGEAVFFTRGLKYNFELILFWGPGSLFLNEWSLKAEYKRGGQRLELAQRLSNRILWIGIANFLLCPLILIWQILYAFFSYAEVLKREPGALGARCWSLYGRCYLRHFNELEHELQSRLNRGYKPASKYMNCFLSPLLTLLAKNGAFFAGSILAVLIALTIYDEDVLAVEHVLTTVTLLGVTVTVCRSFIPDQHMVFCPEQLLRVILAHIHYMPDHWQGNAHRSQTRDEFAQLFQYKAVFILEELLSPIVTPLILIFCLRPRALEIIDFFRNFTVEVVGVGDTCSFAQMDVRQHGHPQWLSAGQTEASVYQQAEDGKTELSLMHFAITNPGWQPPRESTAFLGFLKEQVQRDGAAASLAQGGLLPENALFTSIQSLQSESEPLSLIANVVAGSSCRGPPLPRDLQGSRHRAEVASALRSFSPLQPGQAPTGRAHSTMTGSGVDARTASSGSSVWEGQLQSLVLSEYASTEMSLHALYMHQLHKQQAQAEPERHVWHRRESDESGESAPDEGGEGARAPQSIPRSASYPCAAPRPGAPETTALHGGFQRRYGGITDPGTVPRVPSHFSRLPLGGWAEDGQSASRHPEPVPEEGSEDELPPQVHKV
UniProt Q8IUR7, sequence (Q8IUR7 whole entry, looked up): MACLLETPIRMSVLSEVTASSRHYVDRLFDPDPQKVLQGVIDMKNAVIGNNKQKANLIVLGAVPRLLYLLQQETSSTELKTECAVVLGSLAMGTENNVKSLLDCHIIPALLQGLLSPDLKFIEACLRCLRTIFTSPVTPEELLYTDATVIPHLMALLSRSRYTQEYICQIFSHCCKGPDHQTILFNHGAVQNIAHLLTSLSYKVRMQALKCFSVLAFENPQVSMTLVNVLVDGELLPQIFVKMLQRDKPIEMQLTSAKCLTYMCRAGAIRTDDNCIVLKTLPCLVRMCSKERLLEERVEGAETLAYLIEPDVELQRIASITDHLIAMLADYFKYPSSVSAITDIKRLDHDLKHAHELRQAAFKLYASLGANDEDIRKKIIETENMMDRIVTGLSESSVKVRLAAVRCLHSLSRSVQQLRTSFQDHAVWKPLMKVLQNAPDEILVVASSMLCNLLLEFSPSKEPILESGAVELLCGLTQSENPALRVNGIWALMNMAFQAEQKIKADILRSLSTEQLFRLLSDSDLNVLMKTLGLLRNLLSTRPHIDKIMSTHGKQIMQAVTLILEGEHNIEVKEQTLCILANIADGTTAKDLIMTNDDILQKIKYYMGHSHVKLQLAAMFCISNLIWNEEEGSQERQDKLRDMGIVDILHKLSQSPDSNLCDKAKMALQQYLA
UniProt Q92685, sequence (Q92685 whole entry, looked up): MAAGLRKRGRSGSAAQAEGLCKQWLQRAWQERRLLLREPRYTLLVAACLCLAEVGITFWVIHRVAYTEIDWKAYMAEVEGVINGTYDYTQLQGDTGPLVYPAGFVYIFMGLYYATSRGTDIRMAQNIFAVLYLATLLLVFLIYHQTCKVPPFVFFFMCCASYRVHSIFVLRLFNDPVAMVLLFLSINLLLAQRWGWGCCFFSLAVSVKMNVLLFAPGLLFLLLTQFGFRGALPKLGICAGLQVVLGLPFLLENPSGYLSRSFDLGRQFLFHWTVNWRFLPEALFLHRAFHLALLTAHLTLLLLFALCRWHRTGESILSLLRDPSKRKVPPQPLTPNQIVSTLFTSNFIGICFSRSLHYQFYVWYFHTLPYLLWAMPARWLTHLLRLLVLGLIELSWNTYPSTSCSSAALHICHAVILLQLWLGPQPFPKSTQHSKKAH
UniProt P30043, sequence (P30043 whole entry, looked up): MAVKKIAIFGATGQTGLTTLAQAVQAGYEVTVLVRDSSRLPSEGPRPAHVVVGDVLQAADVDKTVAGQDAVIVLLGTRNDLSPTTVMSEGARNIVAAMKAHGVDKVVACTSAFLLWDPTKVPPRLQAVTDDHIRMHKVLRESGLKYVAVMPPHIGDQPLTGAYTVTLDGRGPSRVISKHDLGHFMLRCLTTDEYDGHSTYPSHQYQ

Row | Target | log2 fold change (saracatinib) | log2 fold change (sotrastaurin) | log2 fold change (alvocidib) | log2 fold change (Tubastatin A) | log2 fold change [1] | log2 fold change (defactinib) | log2 fold change (rucaparib) | log2 fold change [2] | log2 fold change (encorafenib) | log2 fold change [3] | log2 fold change [4] | log2 fold change (filanesib) | log2 fold change (zotarolimus) | log2 fold change (idasanutlin) | log2 fold change (alisertib) | log2 fold change [5] | log2 fold change (gefitinib) | log2 fold change [6] | log2 fold change (lapatinib) | log2 fold change (pictilisib)
1 | BCAP29 isoform 2 (UniProt Q9UHQ4) | 0.052 | 0.104 | 0.041 | -0.052 | 0.002 | 0.033 | -0.043 | -0.016 | -0.026 | 0.018 | -0.033 | -0.047 | -0.022 | 0.027 | -0.023 | -0.1 | 0.035 | 0.035 | -0.009 | -0.027
2 | AAR2 (UniProt Q9Y312) | 0.06 | -0.017 | -0.026 | -0.027 | -0.049 | 0.063 | 0.17 | -0.069 | -0.029 | -0.015 | 0.022 | 0.111 | 0.042 | 0.002 | -0.129 | 0.104 | 0.075 | 0.058 | -0.005 | -0.082
3 | ATAD3A isoform 2 (UniProt Q9NVI7) | 0.001 | -0.053 | 0.102 | 0.04 | -0.139 | 0.05 | 0.252 | -0.017 | 0.154 | -0.046 | -0.029 | -0.005 | -0.053 | 0.073 | -0.006 | -0.116 | -0.199 | 0.001 | -0.029 | -0.185
4 | ATG9A (UniProt Q7Z3C6) | 0.016 | -0.084 | -0.086 | 0.067 | -0.029 | -0.09 | -0.008 | -0.052 | 0.055 | -0.013 | 0.008 | -0.113 | -0.014 | -0.003 | 0.064 | -0.073 | 0.011 | -0.015 | -0.045 | 0.075
5 | ACAP2 (UniProt Q15057) | -0.02 | -0.029 | -0.068 | 0.001 | 0.031 | -0.032 | -0.016 | -0.04 | 0.062 | -0.026 | -0.001 | 0.119 | 0.01 | -0.047 | 0.011 | 0.283 (active) | 0.02 | 0.014 | 0.015 | -0.059
6 | AKR1C2 (UniProt P52895) | -0.108 | -0.009 | 0.08 | 0.111 | 0.052 | 0.146 | 0.146 | 0.047 | 0.094 | -0.06 | 0.706 (active) | 0.259 | 0.097 | -0.015 | -0.012 | -0.013 | 0.044 | -0.012 | 0.068 | 0.165
7 | BUB1B isoform 3 (UniProt O60566) | -0.071 | -0.113 | -0.074 | 0.031 | 0.042 | -0.076 | 0.006 | -0.031 | 0.097 | -0.029 | 0.038 | 0.103 | 0.014 | -0.014 | 0.005 | 0.001 | 0.032 | -0.098 | 0.006 | 0.065
8 | ALG11 (UniProt Q2TAA5) | 0.047 | 0.013 | -0.064 | -0.023 | -0.018 | -0.021 | -0.015 | -0.021 | 0.073 | -0.082 | -0.018 | -0.038 | 0.036 | -0.051 | -0.075 | -0.003 | 0.206 | 0.026 | 0.005 | 0.032
9 | AGRN (UniProt O00468) | 0.062 | 0.065 | -0.009 | -0.01 | 0 | -0.119 | 0.032 | -0.164 | 0.034 | 0.014 | -0.068 | 0.014 | -0.001 | -0.005 | -0.043 | -0.071 | 0.118 | 0.037 | 0.018 | 0.055
10 | BLVRB (UniProt P30043) | 0.101 | -0.047 | -0.083 | -0.002 | 0.058 | -0.045 | 0.043 | 0.061 | -0.007 | -0.003 | 0.113 | -0.073 | 0.024 | -0.045 | -0.07 | 0.045 | 0.061 | 0.015 | 0.071 | 0.037
11 | ATP6V1H (UniProt Q9UI12) | -0.047 | -0.015 | -0.065 | 0.046 | -0.016 | -0.042 | 0.016 | 0.054 | 0.016 | -0.043 | 0.035 | -0.106 | 0.055 | -0.067 | -0.1 | -0.064 | -0.121 | -0.073 | -0.009 | -0.063
12 | ALG3 (UniProt Q92685) | 0.145 | -0.047 | 0.055 | -0.056 | 0.116 | 0.009 | 0.1 | 0.056 | 0.076 | 0.013 | 0.109 | -0.095 | 0.06 | -0.212 | -0.001 | 0.035 | -0.046 | 0 | 0.104 | 0.006
13 | AARS2 (UniProt Q5JTZ9) | 0 | -0.05 | -0.1 | -0.096 | -0.019 | -0.027 | 0.008 | 0.004 | 0 | -0.017 | -0.053 | -0.159 | 0.029 | -0.107 | 0.016 | -0.012 | -0.002 | 0.047 | -0.005 | 0.06
14 | ARMC8 (UniProt Q8IUR7) | -0.05 | -0.07 | -0.049 | 0.009 | 0.016 | -0.005 | 0.017 | 0.228 | 0.026 | -0.031 | 0.056 | 0.048 | 0 | -0.016 | -0.08 | -0.014 | -0.029 | -0.016 | 0.046 | 0.005
15 | BTAF1 (UniProt O14981) | 0.087 | 0.001 | -0.022 | -0.041 | -0.027 | -0.074 | -0.089 | -0.012 | 0.026 | 0.007 | 0.018 | -0.006 | -0.004 | -0.095 | 0.175 | 0.093 | -0.045 | -0.028 | -0.01 | -0.032
16 | BYSL (UniProt Q13895) | -0.042 | -0.101 | -0.03 | 0.136 | 0.034 | -0.004 | -0.004 | 0.094 | 0.034 | -0.073 | -0.033 | 0.078 | 0.065 | -0.057 | 0.022 | 0.207 | -0.03 | -0.057 | 0.032 | -0.022
